{
  "source": "paper PMC5540273",
  "about": "(PLoS ONE, 2017);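 note: KINOMEscan kinase panel screen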",
  "data": [
    {"tested_on": "T1, AMPK-alpha1", "T1 construct": "gene PRKAA1", "details": "concentration: 1 μM, replicates: in singlicate; n = 1", "units": {"%Inh": "%"}, "values": [
      {"smiles": "N#Cc1ccc(Oc2ccc(Nc3ncnc4cc[nH]c34)cc2Cl)cc1", "%Inh": 17},
      {"smiles": "Cc1cc(N2CCC(NS(=O)(=O)c3ccc(F)cc3)CC2)nc(Nc2cccc(C#N)c2)n1.O=C(O)C(F)(F)F", "note": "[GSK1653537]", "%Inh": 0},
      {"smiles": "O=C(NCCCN1CCCC1=O)c1cnc(NCc2cc(Cl)ccc2Cl)nc1NC1CCNCC1", "%Inh": 18},
      {"smiles": "c1ccc(-c2ccc3c(-c4ccnc(Nc5ccc6c(c5)OCCO6)n4)cnn3n2)cc1", "note": "[GW818941]", "%Inh": 19},
      {"smiles": "CNc1nccc(-c2c(-c3ccc(F)cc3)ncn2CCCN2CCOCC2)n1", "note": "[SB-222516]", "%Inh": 0},
      {"smiles": "C[C@@H]1CCN(C(=O)CO)C[C@@H]1N(C)c1ncnc2[nH]ccc12", "%Inh": 5},
      {"smiles": "Cn1ccc2ncnc(Oc3ccc(NC(=O)Nc4cccnc4)c(Cl)c3)c21", "%Inh": 4},
      {"smiles": "O=C(c1ccc(-c2cc(-c3c[nH]nc3-c3ccccn3)ccn2)cc1)N1CCCC1", "note": "[GW792479]", "%Inh": 0},
      {"smiles": "O=C(Nc1n[nH]c2nc(-c3ccco3)c(Br)cc12)c1ccc(CN2CCCC2)cc1.O=C(O)[C@H](O)[C@@H](O)C(=O)O", "note": "[SB-742352]", "%Inh": 0},
      {"smiles": "Nc1n[nH]c2nnc(-c3ccccc3)cc12", "note": "[SB-517389]", "%Inh": 0},
      {"smiles": "Oc1ccc2ncnc(Nc3ccc(OCc4ccccc4)cc3)c2c1", "note": "[GI262866]", "%Inh": 4},
      {"smiles": "O=C(CCO)NCCn1ccc2ncnc(Nc3ccc(Oc4cccc(C(F)(F)F)c4)c(Cl)c3)c21", "%Inh": 0},
      {"smiles": "Nc1nc(-c2cccnc2)c(-c2ccnc3ccccc23)s1", "note": "[GW684083]", "%Inh": 23},
      {"smiles": "COc1ccc(Nc2nccc(N3CCC(NC(=O)c4cccc(NC(C)=O)c4)C3)n2)cc1", "note": "(stereo not drawn) [GSK1379732]", "%Inh": 5},
      {"smiles": "CC(=O)Nc1n[nH]c2ncc(-c3ccccc3)cc12", "note": "[SB-548492]", "%Inh": 10},
      {"smiles": "COc1ccc(Nc2nccc(N3CCC(NC(=O)Nc4ccc5c(c4)OCO5)C3)n2)cc1", "note": "(stereo not drawn) [GSK1379745]", "%Inh": 24},
      {"smiles": "CCCc1ccc(S(=O)(=O)NC2CCN(c3ccnc(Nc4ccc(OC)cc4)n3)C2)cc1", "note": "(stereo not drawn) [GSK1379737]", "%Inh": 0},
      {"smiles": "Nc1nccc2scc(-c3ccc4c(c3)CCN4C(=O)Cc3cc(F)ccc3F)c12", "note": "[GSK2587663]", "%Inh": 0},
      {"smiles": "CS(=O)(=O)CCNCc1nc(-c2ccc3ncnc(Nc4ccc(OCc5cccc(F)c5)c(Cl)c4)c3c2)cs1.Cl", "note": "[GW583340]", "%Inh": 0},
      {"smiles": "COc1ccc(NC(=O)Nc2ccc(C)c(-c3ccc(C(=O)Nc4ccncc4)cc3)c2)cc1", "note": "[GSK1398475]", "%Inh": 0},
      {"smiles": "FC(F)(F)c1cc(Nc2nccc(-c3c(-c4ccc(Cl)cc4)nn4ncccc34)n2)ccc1Cl", "note": "[GW829351]", "%Inh": 0},
      {"smiles": "Cl.Cl.c1ccc(-c2cc3ccncc3cc2OC2CCNCC2)cc1", "note": "[GSK1122999]", "%Inh": 16},
      {"smiles": "Nc1nc(-c2ccc3c(N)n[nH]c3c2)cc(N2CCCCC2)n1", "note": "[GSK2228768]", "%Inh": 0},
      {"smiles": "COc1cc2c(Nc3cccc(NC(=O)c4ccccc4)c3)ncnc2cc1OCCCN1CCOCC1", "note": "[GSK223810]", "%Inh": 18},
      {"smiles": "Clc1cccc(-c2nc(Nc3ccncc3)c3ccccc3n2)c1", "note": "[GW873004]", "%Inh": 30},
      {"smiles": "CSc1ccc(NC2=C(c3ccccc3Cl)C(=O)NC2=O)cc1", "note": "[SB-342411]", "%Inh": 25},
      {"smiles": "O=C(Nc1ccccc1F)NC1CCN(c2ccnc(Nc3ccc(F)cc3)n2)C1", "note": "(stereo not drawn) [GSK1379722]", "%Inh": 2},
      {"smiles": "Cc1ccc(NC(=O)c2cccc(C#N)c2)cc1-c1ccc(C(=O)Nc2ccncc2)cc1", "note": "[GSK1398463]", "%Inh": 0},
      {"smiles": "Nc1nc(-c2ccc3c(N)n[nH]c3c2)cc(N2CCC[C@@H](C(=O)Nc3ccccc3)C2)n1.O=C(O)C(F)(F)F.O=C(O)C(F)(F)F", "note": "[GSK2288359]", "%Inh": 9},
      {"smiles": "CCc1nc(-c2cccc(C)c2)c(-c2ccnc(NC(=O)c3ccccc3)c2)s1", "%Inh": 16},
      {"smiles": "Cl.Fc1ccccc1COc1ccc(Nc2ncnc3ccc(-c4nnc(C(F)(F)F)o4)cc23)cc1Cl", "note": "[GW424170]", "%Inh": 0},
      {"smiles": "Clc1cc(Nc2ncnc3cc[nH]c23)ccc1OCc1ccccn1", "%Inh": 20},
      {"smiles": "CC(C)N1CCC(n2cnc(-c3ccc(F)cc3)c2-c2ccnc(N)n2)CC1", "note": "[SB-223132]", "%Inh": 0},
      {"smiles": "COC(=O)c1cccc(NC(=O)NCCNc2ccnc(Nc3ccc(F)cc3)n2)c1", "note": "[GSK1379883]", "%Inh": 0},
      {"smiles": "Cc1ccc(C)c(NC(=O)NCCNc2ccnc(Nc3ccc(F)cc3)n2)c1", "note": "[GSK1379878]", "%Inh": 10},
      {"smiles": "CCC(CC)(CC)n1cnc2c(N)ncnc21", "note": "[SKF-97620]", "%Inh": 8}
    ]}
  ]
}
